# Reference: PubChem BioAssay (NCI)
# This is part of a sample that, as a whole, favours compounds with a hit. Of some 83,000 tested, about 20% had one in any assay.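 Note: values are percent growth. 100 is the growth of untreated cells, values between 100 and 0 indicate rising inhibition; between -100 and 0 indicates cell death.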 Values without a mark were called inactive. Active and inactive are the calls of the source. How the source made its calls: active means growth percent below 10; inactive means the rest.
# Tests used:
# Test in all cases: NCI-60 one-dose screen, 48 h (100 = growth as untreated, 0 = no growth, -100 = all killed)
# Details in all cases: 10 µM unless noted
# T-47D breast = test system: T-47D breast
# BT-549 breast = test system: BT-549 breast
# MDA-MB-435 melanoma = test system: MDA-MB-435 melanoma
# SW-620 colon = test system: SW-620 colon
# MCF7 breast = test system: MCF7 breast
# HCC-2998 colon = test system: HCC-2998 colon
# KM12 colon = test system: KM12 colon
# HCT-116 colon = test system: HCT-116 colon
SMILES,growth (T-47D breast),growth (BT-549 breast),growth (MDA-MB-435 melanoma),growth (SW-620 colon),growth (MCF7 breast),growth (HCC-2998 colon),growth (KM12 colon),growth (HCT-116 colon)
COc1ccc(-c2ccc3cnc4sc(-c5ccc(OC)cc5)nc4c3n2)cc1,76.3%,108%,101%,112%,78%,93.1%,89.1%,–
Cc1nc2sc(C(=O)Nc3cccc(Cl)c3C)c(N)c2cc1C(=O)c1ccccc1,36.8%,7.58% (active),-37.4% (active),27%,11.1%,7.04% (active),13%,–
Cc1cnc(C(=O)NNc2nc3sc4c(c3c(=O)n2C)C(C)CCC4)cn1 (stereo unspecified),-7.99% (active),25.8%,7.05% (active),10.2%,-12% (active),29.5%,6.33% (active),–
CC(=O)N(N=Nc1ccccc1)c1cccc2ccccc12,84.7%,69.5%,97.8%,55.8%,76.8%,94.7%,108%,–
CN(C)CCNc1nc2c3cc(Cl)ccc3nn2c2ccccc12,86.6%,73%,65.3%,23.7%,35.3%,56.3%,39.5%,–
C#CCOc1ccc2ncnc(Nc3ccc(NC(=O)CCl)cc3)c2c1,16.2%,-19.5% (active),17.7%,-13.9% (active),5.26% (active),65.2%,8.97% (active),–
O=C(c1cc2ccccc2o1)c1nn(-c2ccccc2)/c(=N/N=Cc2cn(-c3ccccc3)nc2-c2cc3ccccc3oc2=O)s1,92.9%,108%,81.1%,97.1%,83.1%,104%,96.5%,–
CO[C@H]1/C=C(/C)CCC[C@H](C)[C@H](O)[C@@H](C)C(=O)C(C)(C)[C@@H](O)CC(=O)O[C@@H]1/C(C)=C/c1csc(C)n1,42.3%,32.3%,-34.8% (active),33.8%,20.4%,–,5.07% (active),–
C=CCn1c(SCC(=O)Nc2ccc(C(=O)/C=C/c3ccc(Cl)cc3)cc2)nnc1-c1cc(-c2ccc(S(N)(=O)=O)cc2)nc2ccccc12,81.8%,80.5%,76.1%,100%,38.6%,101%,87.2%,–
Cc1nnc(NC(=O)c2nc(S(=O)(=O)Cc3ccc(F)cc3)ncc2Cl)s1,–,26.7%,75.9%,-59.8% (active),44.7%,99.1%,90.8%,-0.743% (active)
N#Cc1c(-c2ccc(Cl)cc2)nc(NN=Cc2cccc(O)c2)nc1N1CCOCC1,–,73.1%,87%,64.8%,60.1%,103%,81%,57.9%
Cn1cc(-c2nc(-c3c[nH]c4ccncc34)cs2)c2ccccc21,–,84.4%,-89.9% (active),-47% (active),4.55% (active),-52.3% (active),18.7%,-63.4% (active)
CC1=Nc2cnc(Nc3ccc(OCCN4CCCCC4)cc3)nc2Nc2ccccc21,–,78.6%,56.3%,62.3%,67.6%,67%,12.8%,64.1%
COc1ccc(C(c2cc(OC)c(OC)c(OC)c2)N2CCN(c3ccccc3)CC2)cc1 (stereo unspecified),–,93.6%,9.02% (active),74.1%,72.8%,93.3%,65.1%,62.8%
CCC(C)N(c1ccc(Cl)cc1)c1nc(-c2ccc(Br)cc2)cs1 (stereo unspecified),–,121%,101%,95.5%,–,–,91.5%,91%
N#Cc1c(-c2ccc(Cl)cc2)nc(SCC(=O)NC2=NN=C(c3ccccc3)CS2)[nH]c1=O,–,91.3%,29.5%,91.6%,47.8%,–,83.8%,80.6%
O=C(Cn1cc(CN2C(=O)c3ccccc3S2(=O)=O)nn1)Nc1nc2ccccc2s1,–,97.9%,112%,105%,91.1%,113%,103%,–

SMILES,growth (T-47D breast),growth (BT-549 breast),growth (MDA-MB-435 melanoma),growth (SW-620 colon),growth (MCF7 breast),growth (HCC-2998 colon),growth (KM12 colon),growth (HCT-116 colon)
O=C1c2cccnc2C(=O)c2c1c(C(=O)NCCn1ccnc1)c1ccccn21,–,45.8%,-84.2% (active),12.9%,0.25% (active),22.4%,–,-8.04% (active)
CN1CCN(c2ccc(NC(=O)c3nc4ccc5[nH]ncc5c4c4c3CCCC4)cc2C(F)(F)F)CC1,–,90.6%,29.7%,5% (active),24.6%,21.1%,–,2.82% (active)
Fc1cccc(CNc2c3ccccc3nc3ccccc23)c1F,–,90.6%,87.3%,41.4%,29.8%,58.4%,87%,–
OCCCC1CCN(C(Cc2ccccc2)c2ccccc2)CC1 (stereo unspecified),–,79.8%,96.4%,107%,94.6%,94.4%,94.7%,83.9%
COc1ccccc1NC(=O)Cn1cc(CN2CCN(c3ccnc4cc(Cl)ccc34)CC2)nn1,–,96.8%,97.6%,91.9%,83.5%,107%,89.6%,98.3%
O=C(Nc1ccc(NC(=O)c2cc(=O)[nH]c3ccccc23)cc1)Nc1cccc(C(F)(F)F)c1,–,62.8%,77.1%,59.6%,70.7%,–,53.3%,41.1%
Cc1cc(Cl)ccc1NC(=O)c1cc2ccccc2cc1O,–,26.6%,30.1%,11.2%,2.86% (active),15%,7.04% (active),7.95% (active)
COc1ccc(OC)c(-c2c(C#N)c(-c3cccs3)nc3c2c(-c2ccccc2)nn3-c2ccccc2)c1,–,121%,104%,93.9%,98.6%,110%,105%,91.7%
Cc1cc2c(O)c(-c3cccc(Cl)c3)c3sc(=O)oc3c2cc1C,–,58.8%,28.9%,35%,26.3%,73.1%,64.3%,18.1%
CC1=NN(c2nc(SCC(=O)Nc3nc4ccc(C)cc4s3)nc(-c3ccccc3)c2C#N)C(=O)C1,–,95.5%,103%,102%,96.8%,–,101%,101%
CS(=O)(=O)c1cccc(-c2c(-c3cccc(OS(N)(=O)=O)c3)nc3sccn23)c1,–,100%,102%,99.7%,92%,104%,103%,97.9%
CCOC(=O)C1=NN(c2ccccc2)C(=O)/C1=C\N1C(=O)CC(=O)NC1=S,–,101%,-22.1% (active),93.7%,102%,112%,99.4%,101%
COc1ccc2c(c1)c(-c1noc(C(=O)c3cn(C)c4ccc(Br)cc34)n1)cn2C,–,99.3%,114%,105%,93%,100%,106%,92.4%
COC(=O)c1ccc2c(c1)C(=O)c1c-2n(CCCN)c(=O)c2cc([N+](=O)[O-])ccc12,–,-100% (active),-90.9% (active),-100% (active),-87.8% (active),-94.9% (active),-97.2% (active),-100% (active)
C/C(=N/O)c1ccc(F)cc1,–,88.2%,112%,48.6%,54.3%,130%,106%,51.9%
C=C(C)[C@@H]1CC[C@]2(C(=O)NCC#CCN3CCN(C)CC3)CC[C@]3(C)[C@H](CC[C@@H]4[C@@](C)(CCC#N)[C@H](C(=C)C)CC[C@]43C)[C@@H]12,–,78.6%,54.6%,45.5%,50.5%,25.2%,45.9%,26.4%
